Measurements from PubChem BioAssay.
“And” between values parts separate entries of the source, which are not always exact repeats. Equal entries are not always repeated. Some of the results follow. Records with an inconclusive call do not appear. The source made the active and inactive calls.

What was measured:
[1] = target: Solute carrier family 12 member 5 (Homo sapiens) (UniProt Q9H2X9); test: KCC2 modulators in sodium-free buffer, confirmation, cell-based, HEK293 KCC2, thallium flux, secondary assay (AID 1713;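 active = thallium flux slope above the same plate's solvent-only control mean plus 3 SD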); conditions: FluoZin2 fluorescence, at 10 µM, stronger effect = higher value
[2] = target: Solute carrier family 12 member 5 (Homo sapiens) (UniProt Q9H2X9); test: KCC2 modulators without ouabain present, confirmation, cell-based, HEK293 KCC2, thallium flux, FluoZin2, secondary assay 2 (AID 1715); conditions: HEK293-KCC2, thallium flux FluoZin2 fluorescence; at 10 µM; actives lie on both sides; F/F0 rise rate, 10–20 s post-thallium;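 note: raw slope with 0.1% DMSO as baseline and bumetanide as block control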
[3] = thallium flux modulation in parental HEK cells, confirmation, counter-screen for KCC2 modulator project, cell-based, counterscreen 1 (AID 1716;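 active = thallium flux rate significantly above the same plate's solvent-only control wells, beyond their mean plus 3 SD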); conditions: HEK293 parental cells, thallium flux FluoZin2, ouabain; at 10 µM; baseline-ratio fluorescence slope, 10–20 s after thallium
[4] = target: Solute carrier family 12 member 5 (Homo sapiens) (UniProt Q9H2X9); test: KCC2 inhibitors and activators, ouabain retest, confirmation, HEK-KCC2 cells (AID 1717;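 active = thallium flux slope beyond 3 SD from same-plate DMSO control mean in most replicates, usually higher, sometimes lower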;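 note: slope of initial-normalized fluorescence between seconds 10 and 20 after thallium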); conditions: HEK293-KCC2, thallium flux FluoZin2 fluorescence, at 10 µM, bidirectional: low = inhibitor, high = activator
[5] = native HEK Tl+ uptake effects, second counter-screen – HEK cells, counterscreen 2, counter-screen for KCC2 modulator project, confirmation (AID 1718;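 active = thallium flux slope above the same plate's solvent-control mean plus 3 SD in both duplicate wells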;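 note: run without ouabain in cells lacking the KCC2 cotransporter; slope of fluorescence scaled to its starting value between 10 and 20 s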); conditions: HEK293 parental, thallium flux FluoZin-2 fluorescence slope; at 10 µM
[6] = inhibitors of TNFa-induced NFkB p65 translocation, primary screen, imaging, HUVEC, MLSMR starter and 10KST1 sets (AID 438;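 active = inhibition above 20% together with a positive visual image hit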;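 note: compound added about 3h40 before a 20 min TNFalpha stimulation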;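 for inhibition: signal is the nuclear over cytoplasmic p65 intensity ratio per well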); conditions: HUVEC TNFa-induced p65 nuclear translocation; cell count: measured here: nuclei count (cytotoxicity indicator), at 2.08 µM; inhibition: at 2 µM, stronger effect = higher value, 0% TNFa-plus-vehicle, 100% no-TNFa wells
[7] = inhibitors of mutant huntingtin aggregation, primary screen, imaging, exon1htt(103Q)mCFP cells, high-content imaging (AID 483;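 active = visual image review flags a hit and inhibition of aggregation exceeds 20%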;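 note: compound exposure lasted 3 days before fixation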;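 for nuclei count: percent of the per-plate median nuclei count of sample wells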); conditions: exon1htt(103Q)mCFP cell line, aggregate imaging, at 2 µM; inhibition of aggregation: stronger effect = higher value; nuclei count: measured here: cell count, toxicity
[8] = inhibitors of E-selectin induction by TNFa, primary screen, imaging, HUVEC, immunofluorescence, MLSMR starter and 10KST1 sets (AID 487;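 active = visually confirmed hit in the image check and inhibition above 20%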;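 for inhibition: signal is fraction of cell area covered by stained E-selectin grains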;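 for nuclei count: 100% = median nuclei count of all wells on the same plate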); conditions: HUVEC TNFalpha-induced E-selectin immunofluorescence imaging, at 2 µM; inhibition: stronger effect = higher value; nuclei count: measured here: cell number, toxicity
[9] = DUSP6 inhibitors restoring Erk phosphorylation by chemical complementation, primary imaging in DUSP6-transfected HeLa (AID 609;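 active = compounds giving at least 50% inhibition in the cell-based MKP-3 phosphatase rescue imaging test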;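 for inhibition: phospho-Erk level distribution per well compared with pooled transfected vehicle control wells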); conditions: HeLa MKP-3 transfected, phospho-Erk imaging KS statistic, at 10 µM, cells stimulated with TPA for 15 min
[10] = target: Dual specificity protein phosphatase 6 (Homo sapiens) (UniProt Q16828); test: as above; conditions: HeLa MKP-3 transfected, phospho-Erk imaging KS statistic; at 10 µM; stronger effect = higher value; cells stimulated with TPA for 15 min
[11] = target: Voltage-gated potassium channel subunit beta-2 (Rattus norvegicus) (UniProt P62483); test: KvBeta enzyme negative modulators, primary screen, biochemical, NADPH fluorescence (AID 622;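 active = fluorescence slope higher than the sample average by over 3 SD, cut at about -0.22 in these data, passing the limit was not always enough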;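 note: slope of raw intensity against log time taken from 70 to 1610 s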); conditions: recombinant KvBeta, 4-cyanobenzaldehyde reduction, at 10 µM, stronger effect = higher value
[12] = target: Voltage-gated potassium channel subunit beta-2 (Rattus norvegicus) (UniProt P62483); test: KvBeta positive modulators, primary screen, biochemical, NADPH fluorescence (AID 623;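 active = NADPH fluorescence slope more negative than the mean of all samples by about 3 SD, 99.7% confidence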;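 note: fluorescence intensity change per second fitted from 20 to 320 s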); conditions: Recombinant KvBeta, NADPH fluorescence decrease slope, 10 min; at 10 µM; stronger effect = lower value
[13] = target: Alpha-2C adrenergic receptor (Homo sapiens) (UniProt P18825); test: modulators of alpha2C/GIRK thallium flux, primary screen, cell-based, HEK293 alpha2C/GIRK1/2 (AID 624;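 active = fluorescence slope after compound addition differing from the mean of all screened samples at 99.7% confidence, in either direction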;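 note: slope of fluorescence ratio to pre-addition baseline per second over 15 to 24 s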); conditions: thallium flux BTC fluorescence, at 10 µM, actives lie on both sides
[14] = inhibitors of Chlamydomonas gravitaxis, primary screen, whole organism, Chlamydomonas reinhardtii, WT vs cilia-less mutant, absorbance, 96-well (AID 463189;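 active = inhibition at or above 50% relative to wild type and mutant plate controls; inactive = inhibition below 50%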;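 note: 0% = wild type cc124 cells in DMSO and 100% = ciliumless bld1 mutant cells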); conditions: OD600 absorbance, 2 days, at 10 µM, stronger effect = higher value
[15] = inhibitors of Sendai virus-induced IRF3 signaling, primary screen, TLR/RLR signaling modifier project, cell-based, Sendai virus stimulus, luciferase, 10K MLSCN set (AID 602276;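 active = inhibition at or above 50% at 10 µM; inactive = inhibition below 50%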;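 note: firefly luciferase from ISG56 promoter only with Renilla not read in this screen; 0% = Sendai virus plus DMSO and 100% = medium plus DMSO without virus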); conditions: HEK293 RL24 IRF3 luciferase reporter, at 10 µM, stronger effect = higher value
[16] = inhibitors of poly I:C-induced TLR3 signaling, primary screen, cell-based, poly I:C stimulus, luciferase, 10K MLSCN set (AID 602277;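 active = inhibition of the reporter signal at or above 50%; inactive = inhibition below 50%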); conditions: HEK293-TLR3 RL24 IRF3 luciferase reporter, at 10 µM, stronger effect = higher value
[17] = target: Muscarinic acetylcholine receptor M4 (Homo sapiens) (UniProt P08173); test: compounds altering M4/GIRK thallium flux, either direction, primary screen, M4 allosteric agonist project, cell-based, HEK293 M4/GIRK, BTC-AM (AID 625;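 active = fluorescence slope after compound addition differing from the mean of all tested samples at 99.7% confidence, mostly higher but some lower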;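 note: thallium influx through GIRK channels coupled to M4 in HEK293 cells with BTC-AM dye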); conditions: at 10 µM, actives lie on both sides
[18] = inhibitors of larval lipid processing in zebrafish, primary screen, whole organism, PED6 fluorescence, gall bladder and intestine (AID 686;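 active = a full or partial loss of lipid-probe fluorescence in the fish gall bladder, intestine or both, judged by eye; inactive = no fluorescence loss, or compound toxic to the fish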;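 note: larvae 5 to 7 days old with five fish per well; signal comes from phospholipase A2 cleavage of quenched PED6 carried via bile; overnight exposure to compound and PED6 before scoring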); conditions: Zebrafish larvae PED6 lipid processing, fluorescence scoring; screened at 20 µM (by protocol)
[19] = PubChem AID 1714; conditions: HEK293-KCC2 + bumetanide/ouabain, thallium flux FluoZin2; at 10 µM; stronger effect = higher value;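 note: raw slope of fluorescence over initial fluorescence between 10 and 20 s after thallium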
[20] = measured here: cell density z-score
[21] = measured here: nuclear c-Myc green intensity z-score
[22] = measured here: nuclear pErk red intensity z-score, stronger effect = higher value

Chain of Dual specificity protein phosphatase 6 (Homo sapiens) (Q16828 whole entry, looked up): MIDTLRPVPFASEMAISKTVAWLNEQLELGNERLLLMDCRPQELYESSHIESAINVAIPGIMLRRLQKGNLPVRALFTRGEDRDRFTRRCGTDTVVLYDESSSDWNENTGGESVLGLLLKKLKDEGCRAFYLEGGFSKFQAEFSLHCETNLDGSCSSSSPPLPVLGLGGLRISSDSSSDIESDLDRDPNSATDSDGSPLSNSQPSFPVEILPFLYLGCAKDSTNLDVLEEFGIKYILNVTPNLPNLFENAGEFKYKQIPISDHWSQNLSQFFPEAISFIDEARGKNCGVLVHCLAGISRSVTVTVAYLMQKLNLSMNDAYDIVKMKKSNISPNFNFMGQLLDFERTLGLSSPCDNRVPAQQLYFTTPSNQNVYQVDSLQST
Chain of Alpha-2C adrenergic receptor (Homo sapiens) (P18825 whole entry, looked up): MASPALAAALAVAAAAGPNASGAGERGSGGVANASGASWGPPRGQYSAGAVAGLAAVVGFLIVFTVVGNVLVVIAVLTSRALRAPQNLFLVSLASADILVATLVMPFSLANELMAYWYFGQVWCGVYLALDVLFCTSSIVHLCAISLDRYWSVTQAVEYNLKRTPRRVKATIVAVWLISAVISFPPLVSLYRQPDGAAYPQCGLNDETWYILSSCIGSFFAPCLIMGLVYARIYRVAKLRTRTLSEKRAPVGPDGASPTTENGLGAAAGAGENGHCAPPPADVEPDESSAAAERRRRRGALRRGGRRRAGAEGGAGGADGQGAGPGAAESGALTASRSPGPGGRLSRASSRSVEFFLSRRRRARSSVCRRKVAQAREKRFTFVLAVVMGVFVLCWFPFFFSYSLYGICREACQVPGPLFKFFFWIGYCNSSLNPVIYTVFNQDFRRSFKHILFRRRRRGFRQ
Chain of Voltage-gated potassium channel subunit beta-2 (Rattus norvegicus) (P62483 whole entry, looked up): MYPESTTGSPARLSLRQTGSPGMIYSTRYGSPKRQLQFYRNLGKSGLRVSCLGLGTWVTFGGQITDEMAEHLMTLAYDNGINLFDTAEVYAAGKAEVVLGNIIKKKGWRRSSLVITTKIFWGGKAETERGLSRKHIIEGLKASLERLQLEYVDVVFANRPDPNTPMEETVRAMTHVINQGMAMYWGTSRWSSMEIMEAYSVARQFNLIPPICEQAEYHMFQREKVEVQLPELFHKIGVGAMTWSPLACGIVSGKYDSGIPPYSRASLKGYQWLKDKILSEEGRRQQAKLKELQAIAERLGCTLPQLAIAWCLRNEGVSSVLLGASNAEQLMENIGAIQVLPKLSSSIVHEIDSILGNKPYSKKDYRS
Chain of Solute carrier family 12 member 5 (Homo sapiens) (Q9H2X9 whole entry, looked up): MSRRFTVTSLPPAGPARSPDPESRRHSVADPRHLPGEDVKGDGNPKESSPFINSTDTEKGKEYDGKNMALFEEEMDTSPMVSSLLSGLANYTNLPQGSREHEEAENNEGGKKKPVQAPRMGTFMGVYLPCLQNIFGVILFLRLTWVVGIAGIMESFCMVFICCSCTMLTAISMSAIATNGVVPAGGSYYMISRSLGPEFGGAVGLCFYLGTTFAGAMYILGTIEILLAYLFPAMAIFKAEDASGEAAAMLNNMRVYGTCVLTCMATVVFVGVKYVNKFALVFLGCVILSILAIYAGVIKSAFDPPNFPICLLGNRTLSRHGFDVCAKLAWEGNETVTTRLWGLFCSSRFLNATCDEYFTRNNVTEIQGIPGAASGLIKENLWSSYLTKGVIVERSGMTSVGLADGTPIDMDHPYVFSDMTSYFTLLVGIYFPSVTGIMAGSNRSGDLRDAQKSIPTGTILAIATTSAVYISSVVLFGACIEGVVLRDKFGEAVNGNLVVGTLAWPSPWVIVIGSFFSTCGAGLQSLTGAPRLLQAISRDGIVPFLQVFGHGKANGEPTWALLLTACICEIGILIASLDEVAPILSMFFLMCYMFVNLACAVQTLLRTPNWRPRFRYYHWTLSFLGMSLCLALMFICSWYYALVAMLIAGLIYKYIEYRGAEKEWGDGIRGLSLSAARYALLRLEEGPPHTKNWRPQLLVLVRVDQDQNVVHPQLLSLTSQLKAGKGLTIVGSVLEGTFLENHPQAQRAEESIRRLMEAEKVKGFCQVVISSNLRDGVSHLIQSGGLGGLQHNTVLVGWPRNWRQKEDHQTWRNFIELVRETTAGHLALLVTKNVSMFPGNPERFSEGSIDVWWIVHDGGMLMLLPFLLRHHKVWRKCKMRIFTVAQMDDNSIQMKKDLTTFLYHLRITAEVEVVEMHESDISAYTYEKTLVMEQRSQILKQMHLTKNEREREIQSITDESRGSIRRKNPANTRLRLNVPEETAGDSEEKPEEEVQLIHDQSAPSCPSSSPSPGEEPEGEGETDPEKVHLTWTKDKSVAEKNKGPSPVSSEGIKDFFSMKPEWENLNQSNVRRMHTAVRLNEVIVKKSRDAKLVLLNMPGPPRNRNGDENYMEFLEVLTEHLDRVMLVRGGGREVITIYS
Chain of Muscarinic acetylcholine receptor M4 (Homo sapiens) (P08173 whole entry, looked up): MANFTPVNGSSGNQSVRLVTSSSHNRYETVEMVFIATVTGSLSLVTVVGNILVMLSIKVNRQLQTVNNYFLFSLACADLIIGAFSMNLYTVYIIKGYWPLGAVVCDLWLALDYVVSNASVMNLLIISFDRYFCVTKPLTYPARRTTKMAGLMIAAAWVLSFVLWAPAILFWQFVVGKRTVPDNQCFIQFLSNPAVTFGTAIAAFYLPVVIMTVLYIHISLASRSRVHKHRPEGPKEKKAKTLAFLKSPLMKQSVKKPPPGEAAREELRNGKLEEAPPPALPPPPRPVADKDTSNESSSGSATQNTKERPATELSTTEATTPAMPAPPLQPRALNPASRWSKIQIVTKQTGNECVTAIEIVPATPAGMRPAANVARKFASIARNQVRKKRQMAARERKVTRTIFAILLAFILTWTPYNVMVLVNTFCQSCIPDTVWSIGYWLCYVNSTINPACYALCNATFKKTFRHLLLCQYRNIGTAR

Compound: CCOC(=O)c1ccccc1N1C(=O)C2Sc3[nH]c(=O)sc3C(/C=C/c3ccccc3)C2C1=O (stereo not drawn)
- normalised thallium flux (F/F0 slope) [1]: 0.00694 (inactive)
- normalized thallium flux [2]: 0.0266 (active)
- thallium flux rate (normalised fluorescence) [3]: 0.00732 (inactive)
- raw Tl+ flux slope (below DMSO = inhibition, above = activation) [4]: 0.00834 (active)
- thallium flux slope [5]: 0.0106 (inactive)

Compound: CC(C(=O)O)c1ccc(-c2ccccc2)c(F)c1 (stereo not drawn)
- cell count [6]: 557
- inhibition [6]: -7.8% (inactive)
- inhibition of aggregation [7]: -18.5% (inactive)
- nuclei count [7]: 101%
- inhibition [8]: -48.5% (inactive)
- nuclei count [8]: 113%
- z-score [9, 20]: 2.7
- z-score [9, 21]: -2.89
- z-score [9, 22]: 0.18
- inhibition [10]: 23.4% (inactive)
- fluorescence slope [11]: -0.456 (inactive)
- NADPH fluorescence slope [12]: -6e-05 (inactive)
- slope [13]: 0.0055 (inactive)
- inhibition [14]: 42.5% (inactive)
- inhibition [15]: 18.5% (inactive)
- inhibition [16]: 42.9% (inactive)

Compound: CN1c2ccccc2-c2nc3ccccc3n2C1c1ccco1 (stereo not drawn)
- cell count [6]: 385
- inhibition [6]: -3.7% (inactive)
- inhibition [8]: 1.9% (inactive)
- nuclei count [8]: 99.5%
- z-score [9, 20]: 0.728
- z-score [9, 21]: 0.674
- z-score [9, 22]: -0.101
- inhibition [10]: 6.04% (inactive)
- fluorescence slope [11]: -0.315 (inactive)
- NADPH fluorescence slope [12]: 1.6e-05 (inactive)
- fluorescence slope [17]: 0.00492 (inactive)
- outcome [18]: inactive
- normalised thallium flux (F/F0 slope) [1]: 0.00855 (inactive)
- normalized thallium flux [2]: 0.0321 (inactive)
- thallium flux rate (normalised fluorescence) [3]: 0.00467 (active)
- thallium flux slope [5]: 0.0097 (inactive)
- inhibition [14]: 3.48% (inactive)

Compound: COc1ccc(Cl)cc1S(=O)(=O)Nc1cccc(C(=O)O)c1
- normalised thallium flux (F/F0 slope) [1]: 0.00707 (inactive)
- normalized thallium flux [2]: 0.0299 (inactive)
- thallium flux slope [5]: 0.0107 (inactive)

Compound: Cn1c(/C(C#N)=C/Nc2ccccn2)nc2ccccc21
- cell count [6]: 346
- inhibition [6]: 4.3% (inactive)
- inhibition of aggregation [7]: -16.9% (inactive)
- nuclei count [7]: 88.4%
- inhibition [8]: -44% (inactive)
- nuclei count [8]: 135%
- z-score [9, 20]: -0.331
- z-score [9, 21]: -0.988
- z-score [9, 22]: 1.63
- inhibition [10]: 5.26% (inactive)
- fluorescence slope [11]: -0.224 (inactive)
- NADPH fluorescence slope [12]: -0.000107 (inactive)
- slope [13]: 0.00613 (inactive)
- inhibition [14]: 2.14% (inactive)
- inhibition [15]: -13.3% (inactive)
- inhibition [16]: -19.7% (inactive)

Compound: Cc1[nH]n(-c2ccccc2)c(=O)c1N=Nc1ccccc1C(=O)N1CCCCC1
- normalized thallium flux [19]: 0.0338 (active)
- normalized thallium flux [2]: 0.03 (inactive)
- thallium flux rate (normalised fluorescence) [3]: 0.0142 (active)
- raw Tl+ flux slope (below DMSO = inhibition, above = activation) [4]: 0.0253 (active)

Compound: Cc1ccc(-c2noc(CN3CCN(Cc4ccccc4)CC3)n2)cc1
- normalised thallium flux (F/F0 slope) [1]: 0.0176 (inactive)
- thallium flux rate (normalised fluorescence) [3]: 0.00768 (inactive)
- raw Tl+ flux slope (below DMSO = inhibition, above = activation) [4]: 0.0139 (inactive)
- thallium flux slope [5]: 0.0101 (inactive)

Compound: CCN(CC)C(=O)c1ccc(O)c(OC)c1
- cell count [6]: 502
- inhibition [6]: -11.1% (inactive)
- inhibition of aggregation [7]: 8.7% (inactive)
- nuclei count [7]: 92.4%
- inhibition [8]: -54.9% (inactive)
- nuclei count [8]: 125%
- z-score [9, 20]: 0.597
- z-score [9, 21]: 0.258
- z-score [9, 22]: -0.513
- inhibition [10]: 8% (inactive)
- fluorescence slope [11]: -0.5 (inactive)
- NADPH fluorescence slope [12]: -7.4e-05 (inactive)
- slope [13]: 0.00537 (inactive)
- inhibition [14]: 4.81% (inactive) and 9.44% (inactive)
- inhibition [15]: -6.3% (inactive)
- inhibition [16]: 27.6% (inactive)

Compound: O=C(Nc1ccccc1F)C1C2C=CC3(O2)C1C(=O)N(c1cccnc1)C3C(=O)NC1CCCCC1 (stereo not drawn)
- normalized thallium flux [19]: 0.00547 (active)
- normalized thallium flux [2]: 0.0222 (active)
- raw Tl+ flux slope (below DMSO = inhibition, above = activation) [4]: 0.0131 (active)
- thallium flux slope [5]: 0.0108 (inactive)

Compound: CCOC(=O)c1c(NC(=S)NC)sc2c1CCCC2
- normalised thallium flux (F/F0 slope) [1]: 0.0181 (active)
- normalized thallium flux [2]: 0.0972 (active)
- thallium flux rate (normalised fluorescence) [3]: 0.0987 (active)
- thallium flux slope [5]: 0.101 (active)

Compound: CCCCC(=O)O[C@H]1CC[C@H]2[C@@H]3CCc4cc(O)ccc4[C@H]3CC[C@]12C
- cell count [6]: 524
- inhibition [6]: -3.1% (inactive)
- inhibition of aggregation [7]: 7% (inactive)
- nuclei count [7]: 88.9%
- inhibition [8]: -104% (inactive)
- nuclei count [8]: 131%
- z-score [9, 20]: -0.577
- z-score [9, 21]: -1.69
- z-score [9, 22]: -0.657
- inhibition [10]: -0.828% (inactive)
- fluorescence slope [11]: -0.453 (inactive)
- NADPH fluorescence slope [12]: -3e-05 (inactive)
- slope [13]: 0.00721 (inactive)
- inhibition [14]: 22.7% (inactive)
- inhibition [15]: 16.8% (inactive)
- inhibition [16]: 40.4% (inactive)

Compound: C[C@@H](C(=O)Nc1ccc2ccccc2c1)[C@@H]1C[C@@]1(C)[C@@H](NC(=O)c1cccnc1)c1ccccc1
- normalised thallium flux (F/F0 slope) [1]: 0.00785 (inactive)
- normalized thallium flux [2]: 0.0226 (active)
- thallium flux rate (normalised fluorescence) [3]: 0.00775 (inactive)
- raw Tl+ flux slope (below DMSO = inhibition, above = activation) [4]: 0.0135 (active)
- thallium flux slope [5]: 0.0098 (inactive)

Compound: N#Cc1c(-c2ccc(Cl)cc2)c2c([nH]c1=S)CCCC2
- normalized thallium flux [19]: 0.0281 (active)
- normalized thallium flux [2]: 0.0403 (active)
- thallium flux rate (normalised fluorescence) [3]: 0.0184 (active)
- raw Tl+ flux slope (below DMSO = inhibition, above = activation) [4]: 0.0302 (active)
- thallium flux slope [5]: 0.0192 (active)

Compound: CC1CC(C)(C)n2c(O)c(N=NC(N)=S)c3cccc1c32 (stereo not drawn)
- normalized thallium flux [19]: 0.0259 (active)
- normalized thallium flux [2]: 0.0382 (inactive)
- raw Tl+ flux slope (below DMSO = inhibition, above = activation) [4]: 0.0373 (active)

Compound: CCCC(=O)N1c2ccccc2NC2=C(C(=O)CCC2)C1c1ccc(F)cc1 (stereo not drawn)
- cell count [6]: 593
- inhibition [6]: -9.6% (inactive)
- inhibition of aggregation [7]: 3.9% (inactive)
- nuclei count [7]: 124%
- inhibition [8]: -94.4% (inactive)
- nuclei count [8]: 123%
- fluorescence slope [11]: -0.574 (inactive)
- NADPH fluorescence slope [12]: -1.5e-05 (inactive)
- slope [13]: 0.0063 (inactive)
- normalised thallium flux (F/F0 slope) [1]: 0.0086 (inactive)
- normalized thallium flux [2]: 0.0312 (inactive)
- thallium flux rate (normalised fluorescence) [3]: 0.0072 (inactive)
- raw Tl+ flux slope (below DMSO = inhibition, above = activation) [4]: 0.0212 (inactive)
- inhibition [15]: 8.4% (inactive)
- inhibition [16]: 23.4% (inactive)
